Source: PubChem
APOBEC3A inh: human APOBEC3A DNA deaminase inhibition; P31941; recombinant A3A, FAM/TAMRA ssDNA deamination fluorescence; inhibition, % at 20 µM; hit rate 0.41% among 330,000;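 active = at least 40% inhibition at 20 µM here, with at most 30% in a related deaminase screen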;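 also: plate controls were A3A with DMSO for no effect and wells lacking A3A enzyme for full effect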
Target sequence (P31941 whole entry, looked up): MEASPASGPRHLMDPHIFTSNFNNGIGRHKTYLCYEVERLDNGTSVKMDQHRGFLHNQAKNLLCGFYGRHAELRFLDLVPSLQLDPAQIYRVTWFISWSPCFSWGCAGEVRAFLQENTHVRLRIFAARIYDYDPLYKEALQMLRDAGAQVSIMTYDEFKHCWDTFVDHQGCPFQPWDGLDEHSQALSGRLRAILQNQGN
APOBEC3G inh: APOBEC3G (human) deaminase inhibition | Q9HC16 | recombinant A3G, ssDNA deamination FAM/TAMRA fluorescence | inhibition, % at 20 µM | hit rate 0.28% among 330,000 | AID 493012;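 active = inhibition of at least 40% at 20 µM, with no more than 30% in the related APOBEC3A deaminase screen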;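 also: plate controls were DMSO wells with A3G for no effect and wells lacking A3G enzyme for full effect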
Target sequence (Q9HC16 whole entry, looked up): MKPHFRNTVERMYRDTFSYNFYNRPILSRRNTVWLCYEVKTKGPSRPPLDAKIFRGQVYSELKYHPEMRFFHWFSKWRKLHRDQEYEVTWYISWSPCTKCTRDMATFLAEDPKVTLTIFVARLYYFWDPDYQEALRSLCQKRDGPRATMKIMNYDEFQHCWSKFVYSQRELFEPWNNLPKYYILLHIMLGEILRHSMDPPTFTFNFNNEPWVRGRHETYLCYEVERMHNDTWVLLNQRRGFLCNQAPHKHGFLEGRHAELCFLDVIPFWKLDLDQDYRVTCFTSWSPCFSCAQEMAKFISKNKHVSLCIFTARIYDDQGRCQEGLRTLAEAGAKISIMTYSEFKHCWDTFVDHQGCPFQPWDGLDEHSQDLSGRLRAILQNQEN
MLLE-PAM2 inh: blocks PAM2 peptide binding to the PABP1 MLLE domain; P11940; GST-MLLE / FITC-PAM2 fluorescence polarization; inhibition, % at 20 µM; hit rate 0.36% among 360,000; in the data active = inhibition above about 35%, passing the limit was not always enough;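 also: plate controls were DMSO wells with GST-MLLE for no effect and wells lacking GST-MLLE protein for full effect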
PABP FP inh: PABP-poly(A) binding inhibition; calls only at 35 µM; AID 2014; P11940; hit rate 1% among 290,000; PABP-poly(A) RNA binding, fluorescence polarization;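 also: calls also rest on retests at 20 µM and on dose response follow-up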
PHOSPHO1 block: blocks human PHOSPHO1 phosphatase activity | hit rate 1.1% among 290,000 | Q8TCT1 | recombinant PHOSPHO1, absorbance phosphatase assay | inhibition, % at 13.3 µM; in the data active = inhibition above about 60%
eIF4H inh: inhibitors of RNA binding by human eIF4H; Q15056; eIF4H fluorescence polarization binding assay; inhibition, % at 35 µM; hit rate 0.94% among 290,000;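 also: calls also rest on retests at 20 µM and on dose response follow-up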
APOBEC3G confirm: APOBEC3G (human) deaminase inhibition, confirmed | recombinant A3G ssDNA deaminase, UDG/FAM-TAMRA fluorescence | shares compounds with APOBEC3G inh | inhibition, % at 20 µM | hit rate 72% among 890;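 active = inhibition reaching a set limit in any replicate at 20 µM, the limit being 80% of the first screen's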
UDG A3G counter: inhibits E. coli UDG, flagging false APOBEC3G inhibitors; inhibition, % at 20 µM; 710 tested, under 10 active; UDG counterscreen, FAM/TAMRA oligo fluorescence; shares compounds with APOBEC3G inh; AID 504715;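 active = compounds giving 40% or more inhibition at 20 µM in any one of the three replicates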;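 also: plate controls were DMSO wells with UDG and oligo for no effect and DMSO wells lacking both for full effect; inhibitors lower the FAM signal released by uracil excision and alkaline cleavage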
Starred values were filed as active, the others as inactive; i = inactive; ? = inconclusive; · = no result shown; + = active, no number. Sampled rows, rich in hits. Any-hit rate of the full collection: about 2.6%. Unless noted, no rule for the calls is given here.

SMILES	APOBEC3A inh	APOBEC3G inh	MLLE-PAM2 inh	PABP FP inh	PHOSPHO1 block	eIF4H inh	APOBEC3G confirm	UDG A3G counter
CCN(CC)C(=O)c1sc2nc(N3CCOCC3)c3c(c2c1N)CCCC3	0	49*	20	i	80*	-7	23	·
Cc1cc(C)c(S(=O)(=O)N2CCOC2CNC(=O)C(=O)NCCCN2CCOCC2)c(C)c1 (stereo not given)	-1	-2	-5	i	4	4	·	·
COc1ccc(S(=O)(=O)N2CCCCC2)cc1NC(=O)c1ccc(Cl)nc1	6	-3	-9	·	·	·	·	·
Cc1ccsc1/C=N/n1c(-c2ccncc2)n[nH]c1=S	-11	52*	-24	i	34	-2	75*	-3
Cc1cc(C)cc(C(=O)Nc2c3c(nn2C(C)(C)C)CS(=O)(=O)C3)c1	-4	-4	11	i	34	0	·	·
S=c1[nH]nc(-c2ccco2)n1/N=C/c1ccccn1	-1	59*	·	i	27	4	83*	1
Cc1occc1-c1n[nH]c(=S)n1-c1ccccc1	-2	42*	-13	i	1	0	14*	-5
CCc1c(Cl)nc(N)nc1Nc1ccccc1C	·	·	-54	·	·	·	·	·
COc1cccc2c1C(=O)c1ccc3ccccc3c1C2=O	-10	65*	30	i	87*	16	22*	-3
Cc1nc(NC(=O)COC(=O)/C=C/c2ccco2)c(Cl)cc1Cl	19	4	8	·	·	·	·	·
S=c1[nH]nc(NCCCN2CCOCC2)s1	-4	44*	4	i	62*	-10	47*	-37
COc1oc(C(=O)NC2CCCCC2)c(-c2ccc(Cl)cc2)c1S(=O)(=O)c1ccccc1	·	·	27	·	·	·	·	·
Cc1ccc(C(=O)COC(=O)CN2C(=O)C3C4CCC(C4)C3C2=O)cc1C (stereo not given)	-2	-6	2	i	·	0	·	·
Cc1ccc2nc3c(cc(C(=O)NCc4ccco4)c(=N)n3C3CCCC3)c(=O)n2c1	3	-7	15	?	35	?	·	·
O=C(c1cccc(C(=O)N2CCN(c3ncccn3)CC2)c1)N1CCN(c2ncccn2)CC1	-1	-2	6	i	30	-12	·	·
O=C(/C=C/c1ccccc1)NCc1ccco1	3	0	-9	i	37	-6	·	·
N#C/C(=C\c1ccc(O)c(O)c1)C(=O)Nc1cccc2ncccc12	8	52*	-57	+	19	90*	59*	-2
CC(=O)N1CCN(C(=O)c2ccc(OC3CCN(Cc4ccccn4)CC3)cc2)CC1	1	-3	11	i	52	-7	·	·
N#Cc1cc2c([nH]c1=S)CCCC2	2	67*	31	i	0	63	78*	3
N#Cc1cn(CC(=O)O)c2ccccc12	-12	70*	-22	i	-1	-5	-5	-3
COc1ccc(Cl)cc1NC(=O)CN(C)C(C)C(=O)NCC1CCCCC1 (stereo not given)	-1	-2	3	i	9	2	·	·
C[C@@H]1CN([C@@H](C)CO)C(=O)c2cc(Br)cnc2O[C@H]1CN(C)Cc1ccccc1C(=O)O	·	·	5	·	·	·	·	·
Cc1ccc2nc(Cl)c(C3CC(c4ccco4)=NN3C(=O)CCCC(=O)O)cc2c1 (stereo not given)	6	-1	-2	i	27	17	·	·
CCCNC(=S)Nc1ccc(S(N)(=O)=O)cc1	-5	-9	9	i	31	-2	·	·
COc1ccc(C2CC(c3ccccc3)=NN2C(=O)COC(=O)c2cccc(N)c2)cc1 (stereo not given)	-4	-8	9	·	·	·	·	·
SMILES	APOBEC3A inh	APOBEC3G inh	MLLE-PAM2 inh	PABP FP inh	PHOSPHO1 block	eIF4H inh	APOBEC3G confirm	UDG A3G counter
S=c1[nH]nc(-c2ccccn2)n1/N=C/c1cccc(Cl)c1	-5	43*	-27	i	12	0	77*	-1
Cc1cc(NC(=O)Nc2ccccc2)n(C(C)(C)C)n1	6	61*	-4	i	10	-8	0	·
COc1ccc(-n2c(SCC(=O)C(C)(C)C)nc3c(sc(=S)n3-c3ccccc3)c2=O)c(OC)c1	1	40*	31	i	42	-2	50*	-2
COc1ccc(OC)c(NC(=S)NCc2ccc(S(N)(=O)=O)cc2)c1	0	1	15	i	6	2	·	·
O=C(CC(c1ccc(F)cc1)c1ccco1)Nc1nccs1 (stereo not given)	2	53*	-14	i	29	-5	0	·
FC(F)Oc1ccc(NC(=S)NCc2ccccc2)cc1	-3	-5	-24	i	-1	2	·	·
O=S(=O)(Nc1cc(Sc2ncn[nH]2)c(O)c2ccccc12)c1ccccc1	-2	61*	-61	i	2	-2	89*	-1
COc1ccc(-c2sc3ccc(OC)cc3c2-c2ccc(OC)nc2)cc1	-6	-9	5	·	·	·	·	·
CCC(C)N(C(=O)COC(=O)CSc1ccc([N+](=O)[O-])cc1)C1CCS(=O)(=O)C1 (stereo not given)	2	-1	20	i	8	-7	·	·
Cc1ccc2c(c1)N(CC(=O)NC(C)CCc1ccccc1)C(=O)c1cccnc1O2 (stereo not given)	-2	-4	7	i	12	-9	·	·
O=C(COc1ccc(F)cc1)Nc1ccccc1N1CCOCC1	0	-11	-4	·	·	·	·	·
O=C1NN=C(c2ccccc2)C1Cc1ccccc1 (stereo not given)	·	·	2	·	·	·	·	·
Fc1cccc(-c2n[nH]c(=S)n2-c2ccccc2)c1	-4	41*	-15	i	-208	-6	86*	-2
CCC(=O)n1nc(-c2ccc(Cl)cc2)nc1N	-1	46*	-13	i	-21	2	-9	-4
O=C(C1CCN(c2ncnc3c2nc2n3CCCCC2)CC1)N1CCN(c2ccccc2F)CC1	4	46*	-3	i	34	-8	1	·
CCCC(C)c1nnc(NC(=O)C2CC(=O)N(CCc3ccc(F)cc3)C2)s1 (stereo not given)	2	45*	22	i	15	2	22*	3
CCn1c(-c2cccc(S(=O)(=O)N3CCCC3)c2)n[nH]c1=S	1	51*	-16	i	-25	-7	27*	-2
CCC(=O)N1CCc2cc(S(=O)(=O)N3CCN(c4cc(Cl)ccc4C)CC3)ccc21	-2	58*	2	i	-4	-14	-2	1
Cc1ccc(/C=N/n2c(-c3ccco3)n[nH]c2=S)cc1	-4	40*	-16	i	40	-8	66*	-1
O=C(NC(=S)Nc1ccc(S(=O)(=O)Nc2nccs2)cc1)c1ccccc1F	0	-3	27	i	-1	3	·	·
COC(=O)/C=C1\SC(N2CCOCC2)=C(c2ccc(OC)cc2)C1=O	4	55*	27	i	-50	-5	20*	-3
COc1ccc(OC)c2c1C(=O)c1ccccc1C2=O	-4	56*	·	+	95*	33	-11	-2
